Structures are written as SMILES. In all, about 320,000 compounds went through this assay and about 2,100 (0.66%) were called active. Not shown: some 53% with an inconclusive outcome. This is one part of a sample in which actives are shown more often than they occur. Calls follow the shape of the dose curve; as a rule, active = well fitted inhibition curve with a large enough effect in the signal ratio, with a control signal flat (not every such curve was filed as active); inconclusive = small, poorly fitted or top-dose-only effect, or effect the other way, or a change in a side signal; inactive = flat fitted curve, though single readings scatter; the % refers to the signal ratio.
Potency is read from the fitted curve at half-maximal effect.

This assay in a line: qHTS Assay for Lipid Storage Modulators in Drosophila S3 Cells.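 As to cell number change: cells counted by Cell Tracker Red CMTPX staining in the red channel.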 As to lipid storage change, negative = inhibition: % is scaled to controls: 0 for no effect and ±100 for the full control effect. The note with it: BODIPY lipid droplet fluorescence, 18-24 h, cells fed with added oleic acid; cell number change: measured here: cell count max response; series mostly up to 46.1 µM. The essentials:
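Drosophila S3 cells got compounds at several concentrations plus oleic acid (400 uM solution). Laser-scanning cytometry with 488 nm excitation read lipid droplets at 500-530 nm and cells at 575-640 nm. Percent activity was relative to 20 uM Triacsin C.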
(In general: In qHTS, concentration-response curves come from the screen itself.)
Turning to `CC(C)[C@H](NS(=O)(=O)c1ccc(Cl)cc1)C(=O)OCC(=O)c1c(N)n(C)c(=O)n(C)c1=O`, the Potency is 29.1 µM (active) and the cell number change is -5.89%.

On to `CCOC(=O)N1CCN(C(=O)C(C)N(c2ccccc2)S(C)(=O)=O)CC1` (configuration not stated), for which the Potency result is “inactive” and the cell number change was found to be 2.57%.

Consider `Cc1ccc(-n2nc3c(=O)n(CC(=O)NCc4ccc(C)o4)nc(C)c3c2C)cc1`, for which the Potency entry was “inactive” and the cell number change was -10.7%.

`O=C(CN1C(=O)COc2ccccc21)Nc1ccc2c(c1)OCCO2`: the Potency result is “inactive” and the cell number change was 3.43%.

On to `COc1ccc(CC(NC(C)=O)C(=O)NC2CCN(c3nnnn3-c3ccccc3)CC2)cc1OC` (configuration not stated), for which the Potency result is “inactive” and the cell number change is -4.36%.

Consider `C=CCNC(=O)/C(=C\c1ccc([N+](=O)[O-])cc1)NC(C)=O`, for which the Potency entry was “inactive”.

With `COc1ccc(N2C(=O)C3CCCN3C2=S)cc1` (configuration not stated), the Potency entry is “inactive” and the cell number change is 13%.

Consider `CN1CCN(C(=O)/C(=C\c2ccccc2)c2ccccc2)CC1`, for which the Potency is 18.4 µM (active) and the cell number change was -17.9%.

Turning to `COc1ccc(S(=O)(=O)Nc2ccccc2C(=O)N2CCOCC2)cc1C`, the Potency entry is “inactive” and the cell number change was -5.26%.

For `CCc1ccc(NC(=O)C2CCN(S(=O)(=O)c3c(C)noc3C)CC2)cc1`, the Potency result was “inactive”.

As to `CCCc1cc(=O)oc2cc(C)cc(OC(C)C(=O)NCCCN3CCOCC3)c12` (configuration not stated), the Potency result is “inactive” and the cell number change was 6.42%.

As to `CCCCn1c(CCNC(=O)c2ccco2)nc2ccccc21`, the Potency result was “inactive” and the cell number change was 8.05%.

Regarding `O=c1oc2ccc(F)cc2c2c1C1O[C@](c3ccsc3)(Cc3c1ccc1ccccc31)O2`, the cell number change worked out at 2.65% and the lipid storage change, negative = inhibition was 17.6% [at 9.22 µM] (inactive).

As for `COc1ccc(NC(=O)CSCC(=O)N=c2sccn2C)cc1`, the Potency result is “inactive” and the cell number change was 23.3%.

With `COc1cccc(C2=NOC(C(=O)Nc3ccc(OC)c(OC)c3)C2)c1` (configuration not stated), the Potency was 11.6 µM (active).

Take `O=C1C(Cl)=C(Nc2ccc3cn[nH]c3c2)C(=O)c2ccccc21`: the Potency is 5.8 µM (active) and the cell number change stood at -29.2%.

For the compound `COc1ccc(-c2csc3nc(C(C)(C)C)oc(=O)c23)cc1OC`, the Potency entry is “inactive” and the cell number change was 0.241%.

For the compound `O=C1C(=O)N(CCCN2CCOCC2)C(c2ccc(F)cc2)/C1=C(\O)c1ccc2c(c1)OCCO2` (configuration not stated), the Potency result is “inactive” and the cell number change was found to be -2.36%.

As for `C/C(CC(=O)Nc1ccc2c(c1)OCCO2)=N\NC(=O)c1ccccc1F`, the Potency entry is “inactive” and the cell number change is 8.06%.

For the compound `c1csc(Cc2nc3ccccc3[nH]2)c1`, the Potency result is “inactive”.

`C/C=C/COC(=O)C1=C(C)NC(=O)NC1c1ccc2c(c1)OCO2` (configuration not stated): the Potency entry was “inactive” and the cell number change stood at 9.12%.

Turning to `Cc1ccc(C(=O)CCC(=O)OCC(=O)N(CC(C)C)c2c(N)n(Cc3ccccc3)c(=O)[nH]c2=O)cc1`, the Potency entry was “inactive” and the cell number change came to 20.5%.

On to `N/C(=N\OC(=O)c1cccc2ccccc12)c1ccc(Br)cc1`, for which the Potency is 10.3 µM (active) and the cell number change is 18.1%.

Consider `CC1CCN(C2(O)C(=O)Nc3ccc([N+](=O)[O-])cc32)CC1` (configuration not stated), for which the Potency result is “inactive” and the cell number change is -1.63%.

On to `O=C(COC(=O)C1COc2ccccc2O1)Nc1cccc(Cl)c1` (configuration not stated), for which the Potency result is “inactive” and the cell number change is -13.4%.

`CCc1ccccc1NC(=O)CN(c1ccc(OC)cc1OC)S(=O)(=O)c1ccccc1[N+](=O)[O-]`: the Potency result was “inactive” and the cell number change was determined as -4.08%.

As for `COc1ccc(-c2ccc3c(c2)S(=O)(=O)c2cccc(C(=O)O)c2C3=O)cc1OC`, the Potency entry is “inactive” and the cell number change is 0.722%.

Regarding `Nc1ncc(S(=O)(=O)c2ccc(Cl)cc2)c(N)n1`, the Potency result was “inactive” and the cell number change was 19.4%.

On to `CCCCn1c(SCC(=O)N(C)C)nnc1-c1ccncc1`, for which the Potency result is “inactive” and the cell number change was determined as 9.01%.

For `c1ccc2c(N3CCCCC3)nnc(N3CCCCC3)c2c1`, the Potency is 23.1 µM (active) and the cell number change turned out to be 9%.

As to `CCN1C(=O)[C@H]2[C@@H](c3ccc(-c4ccccc4)cc3)N[C@@](CC(C)C)(C(=O)OC)[C@H]2C1=O`, the Potency result was “inactive” and the cell number change was determined as 7.59%.

In the case of `CC1CN2C(c3ccc(Cl)cc3)=CSC2=N1` (configuration not stated), the Potency entry was “inactive” and the cell number change was 15.5%.

On to `Cc1ccc2c(N)c(C(=O)N(c3ccccc3)c3ccccc3)sc2n1`, for which the Potency entry is “inactive” and the cell number change was found to be 1.13%.

For `N=c1oc2ccccc2cc1C(=O)Nc1ccc(F)cc1`, the Potency result was “inactive” and the cell number change is 0.805%.

In the case of `CCOC(=O)COc1ccc(C)cc1-c1ccno1`, the Potency entry was “inactive”.

`CN1CCN(c2oc(-c3ccco3)nc2S(=O)(=O)c2ccccc2)CC1`: the Potency result was “inactive” and the cell number change came to 0.475%.

For the compound `CCn1c(CCNC(=O)c2ccc(Cl)cc2)n[nH]c1=S`, the Potency is 1.84 µM (active) and the cell number change is 24.6%.

Turning to `CN(C)c1ccc(/C=C/C(=O)c2cc(Cl)ccc2O)cc1`, the Potency is 4.11 µM (active) and the cell number change is -22.6%.

With `N#C/C(=C\c1ccc(-c2ccccc2)cc1)c1nc(-c2ccco2)cs1`, the Potency result is “inactive” and the cell number change amounted to 1.16%.

Turning to `Cc1ccc(NC(=O)CS(=O)CC(=O)Nc2ccccc2-c2ccc(C)o2)cc1` (configuration not stated), the Potency entry was “inactive” and the cell number change turned out to be 17.8%.

Consider `Cc1cccc(N(CC(=O)NC2CC3CCC2C3)S(=O)(=O)c2ccccc2)c1` (configuration not stated), for which the Potency was 20.6 µM (active) and the cell number change is -12.9%.

Turning to `CCn1cnc2c1c(=O)n(CC(=O)OC(C)C(N)=O)c(=O)n2Cc1ccccc1` (configuration not stated), the Potency result was “inactive” and the cell number change is 10.8%.

Turning to `O=C(NCC1CCCC(CNC(=O)Nc2ccc(Cl)cn2)C1)Nc1ccc(Cl)cn1` (configuration not stated), the Potency was 0.082 µM (active) and the cell number change is -15.8%.

`O=C(NNS(=O)(=O)c1ccccc1)c1ccc([N+](=O)[O-])cc1`: the Potency entry is “inactive” and the cell number change is 3.57%.

On to `COc1cc(C(=O)NC2CCCc3c2cnn3-c2ccccc2F)cc(OC)c1OC` (configuration not stated), for which the Potency was 16.4 µM (active) and the cell number change was 22.4%.

Turning to `CN1CCN(c2nc(-c3cccnc3)nc3scc(-c4ccccc4)c23)CC1`, the Potency entry is “inactive”.

On to `Oc1cccc(N2Cc3ccccc3C2)c1`, for which the Potency result is “inactive” and the cell number change is -1.3%.

As to `CCN(CC)S(=O)(=O)c1ccc(NN=C2CCN(C(C)C)CC2)c([N+](=O)[O-])c1`, the Potency entry was “inactive” and the cell number change came to 1.2%.

As to `O=[N+]([O-])c1cc(S(=O)(=O)N2CCCCCC2)ccc1Cl`, the Potency entry was “inactive” and the cell number change was -8.42%.

(Values after PubChem BioAssay AID2685 (National Center for Advancing Translational Sciences (NCATS), 2010).)
